# Measured values taken from PubChem BioAssay.
# Measured potencies and affinities stand elsewhere. Values without a mark were called inactive. The rule behind the calls is not given here.
# Tested on: not listed separately
# Experiment: toxicity toward HepG2 liver cells – cell-based, plate reader, cherry-pick, antagonist series, cytotoxicity control, dose response (AID 743416);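 note: 0% = neutral control wells and -100% = positive control wells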
# Settings: series mostly up to 26 µM; activity change, negative = cytotoxicity: at the top concentration
row,Compound,"activity change, negative = cytotoxicity"
1,CCc1nnc2cccc(Cl)n12,55.8%
2,C[C@@H]1CN([C@@H](C)CO)C(=O)c2cccc(NC(=O)Nc3ccc(C(F)(F)F)cc3)c2O[C@H]1CN(C)C(=O)Nc1cccc2ccccc12,-10.3% [at 12 µM]
3,C[C@H](CO)N1C[C@H](C)[C@H](CN(C)C(=O)Nc2ccc(F)cc2)OCCCC[C@H](C)Oc2ccc(NC(=O)NC3CCCCC3)cc2C1=O,-9.47%
4,COc1ccc(-c2noc(CCC(=O)N3CCN(c4ccc(Cl)cc4)CC3)n2)cc1,16.8%
5,O=C(Cc1ccccc1Cl)Nc1cccnc1,4.92%
6,Cc1noc(C)c1S(=O)(=O)Nc1cccc2c1O[C@H](CN(C)C(=O)Nc1ccc(F)cc1)[C@H](C)CN([C@H](C)CO)C2=O,-2.53%
7,COc1ccccc1CNS(=O)(=O)c1ccc(N2CCCC2)cc1Br,2.26%
8,Cc1ccc(NC(=O)c2ncn(CC(=O)NCc3ccc4[nH]ccc4c3)n2)cc1C,-1%
9,CC(=O)c1c(C)[nH]c(C(=O)CN2C(=O)NC(C)(c3ccc(C)cc3)C2=O)c1C (centres undefined),10.5%
10,C[C@@H]1CN([C@H](C)CO)C(=O)c2c(c3ccccc3n2C)-c2ccccc2CO[C@H]1CN(C)S(=O)(=O)c1cn(C)cn1,-4.02% [at 23.5 µM]
11,C[C@H]1CCCCO[C@H](CN(C)C(=O)Nc2cccc3ccccc23)[C@@H](C)CN([C@@H](C)CO)C(=O)c2cc(NS(=O)(=O)c3cn(C)cn3)ccc2O1,-13.7%
12,CCN(C(=O)COC(=O)C12CC3CC(CC(O)(C3)C1)C2)c1c(N)n(Cc2ccccc2)c(=O)[nH]c1=O,9.07%
13,O=C(NCc1ccc(F)cc1)c1cc(C2CCCCN2S(=O)(=O)c2cccs2)on1 (centres undefined),39.5%
14,COc1ccc2c3c([nH]c2c1)[C@H](CO)N(C(C)=O)CC31CCN(C(=O)CN2CCOCC2)CC1,8.14%
15,O=C(CC1CS(=O)(=O)CC1CC(=O)Nc1ccc2c(c1)OCCO2)Nc1ccc2c(c1)OCCO2 (centres undefined),7.87%
16,C[C@@H]1CN([C@@H](C)CO)C(=O)c2cc(NS(C)(=O)=O)ccc2O[C@@H](C)CCCCO[C@@H]1CN(C)Cc1ccc(C(F)(F)F)cc1,18.6%
17,CCOC(=O)C(C)N1c2cccc3cccc(c23)S1(=O)=O (centres undefined),5.17%

row,Compound,"activity change, negative = cytotoxicity"
1,C[C@H](CO)N1C[C@H](C)[C@@H](CN(C)CC2CCOCC2)Oc2ncc(Br)cc2C1=O,-2.81%
2,O=C(NCc1ccco1)c1cc(NS(=O)(=O)c2cccc([N+](=O)[O-])c2)ccc1O,-0.021%
3,O=S1(=O)CCOC[C@H](CC2CCCCC2)N1Cc1ccccc1F,0.922%
4,Cc1cc(Cl)ccc1OCCCC(=O)Nc1cc(S(=O)(=O)N2CCOCC2)ccc1N1CCOCC1,12.5%
5,CCn1cc(S(=O)(=O)Nc2cccnc2)cn1,-4.51%
6,CC(C)NC(=O)Nc1ccc2c(c1)C(=O)N([C@H](C)CO)C[C@@H](C)[C@H](CN(C)S(C)(=O)=O)OCCCC[C@H](C)O2,15.3%
7,O=C(c1ccc(F)cc1)N1CC(=O)N2[C@@H](CO)[C@@H](c3ccc(C#CC4CCCC4)cc3)[C@@H]2C1,-36.3%
8,O=C(NCCOc1ccccc1)[C@@H]1CCCN1C(=O)c1cccs1,-0.822%
9,CCOC(=O)Nc1ccc(N2CCOCC2)c(S(=O)(=O)Nc2ccc(Cl)cc2)c1,-22%
10,Cc1ccnc(N2C(=O)c3ccccc3C2Nc2ccc3c(c2)OCCO3)c1 (centres undefined),-7.33%
11,CC(C)c1ccc(NC(=O)N2CCN(S(=O)(=O)c3ccccc3)CC2)cc1,-18.9%
12,Cn1cnc(S(=O)(=O)N2C[C@@H](O)COC[C@H]3O[C@H](CC(=O)NC4CCCC4)CC[C@@H]32)c1,-23.7%
13,O=C(Nc1cc(S(=O)(=O)Nc2ccccc2Cl)ccc1O)c1ccc(F)cc1F,19%
14,CO[C@H]1CN(C)C(=O)c2ccc(NC(=O)C3CC3)cc2OC[C@@H](C)N(C(=O)Cc2ccccn2)C[C@H]1C,-18.7%
15,Cc1cccn2c(CNCC3(c4ccccc4)CCCC3)c(C(=O)N3CCOCC3)nc12,6.67%
16,CCOC(=O)C1=CCN(S(=O)(=O)c2ccccc2C)C1c1cccc(C)c1 (centres undefined),2.31%
17,C[C@H](CO)N1C[C@H](C)[C@@H](CN(C)S(=O)(=O)c2cccs2)Oc2c(cccc2N(C)C)C1=O,26%

# Molecular target: Melanocortin receptor 4 (Homo sapiens) (UniProt P32245)
# Experiment: blockade of melanocortin 4 receptor signaling – cell-based, plate reader, cherry pick, counter-screen for LGR2 antagonist project, dose response (AID 743444)
# Settings: MC4R-expressing cells, antagonist mode; series mostly up to 35 µM; activity change, negative = inhibition: at the top concentration
row,Compound,"activity change, negative = inhibition [%]"
1,CCc1nnc2cccc(Cl)n12,38.6
2,C[C@@H]1CN([C@@H](C)CO)C(=O)c2cccc(NC(=O)Nc3ccc(C(F)(F)F)cc3)c2O[C@H]1CN(C)C(=O)Nc1cccc2ccccc12,-10.3
3,C[C@H](CO)N1C[C@H](C)[C@H](CN(C)C(=O)Nc2ccc(F)cc2)OCCCC[C@H](C)Oc2ccc(NC(=O)NC3CCCCC3)cc2C1=O,-11.9
4,Cc1ccc(S(=O)(=O)N2[C@@H](CO)CO[C@H]2CC(=O)OCc2ccccc2)cc1,31.3
5,COc1ccc(-c2noc(CCC(=O)N3CCN(c4ccc(Cl)cc4)CC3)n2)cc1,55.4
6,O=C(Cc1ccccc1Cl)Nc1cccnc1,26.7
7,COc1ccc(NC(=O)Nc2ccc3c(c2)CC(=O)N([C@@H](C)CO)C[C@@H](C)[C@H](CN(C)Cc2ccncc2)O3)cc1,2.76
8,Cc1noc(C)c1S(=O)(=O)Nc1cccc2c1O[C@H](CN(C)C(=O)Nc1ccc(F)cc1)[C@H](C)CN([C@H](C)CO)C2=O,-11.7
9,COc1ccccc1CNS(=O)(=O)c1ccc(N2CCCC2)cc1Br,51.3
10,Cc1ccc(NC(=O)c2ncn(CC(=O)NCc3ccc4[nH]ccc4c3)n2)cc1C,31.5
11,CC(=O)c1c(C)[nH]c(C(=O)CN2C(=O)NC(C)(c3ccc(C)cc3)C2=O)c1C (centres undefined),62.1
12,C[C@@H]1CN([C@H](C)CO)C(=O)c2c(c3ccccc3n2C)-c2ccccc2CO[C@H]1CN(C)S(=O)(=O)c1cn(C)cn1,5.31
13,C[C@H]1CCCCO[C@H](CN(C)C(=O)Nc2cccc3ccccc23)[C@@H](C)CN([C@@H](C)CO)C(=O)c2cc(NS(=O)(=O)c3cn(C)cn3)ccc2O1,-10.4
14,CCN(C(=O)COC(=O)C12CC3CC(CC(O)(C3)C1)C2)c1c(N)n(Cc2ccccc2)c(=O)[nH]c1=O,16.7
15,O=C(NCc1ccc(F)cc1)c1cc(C2CCCCN2S(=O)(=O)c2cccs2)on1 (centres undefined),64.1
16,COc1ccc2c3c([nH]c2c1)[C@H](CO)N(C(C)=O)CC31CCN(C(=O)CN2CCOCC2)CC1,7.8
17,O=C(CC1CS(=O)(=O)CC1CC(=O)Nc1ccc2c(c1)OCCO2)Nc1ccc2c(c1)OCCO2 (centres undefined),-8.07
18,N#C[C@H]1[C@@H](c2ccc(C3=CCCCC3)cc2)[C@H](CO)N1C(=O)c1ccccn1,-6.03
19,C[C@@H]1CN([C@@H](C)CO)C(=O)c2cc(NS(C)(=O)=O)ccc2O[C@@H](C)CCCCO[C@@H]1CN(C)Cc1ccc(C(F)(F)F)cc1,5.06
20,CCOC(=O)C(C)N1c2cccc3cccc(c23)S1(=O)=O (centres undefined),12

row,Compound,"activity change, negative = inhibition [%]"
1,C[C@H](CO)N1C[C@H](C)[C@@H](CN(C)CC2CCOCC2)Oc2ncc(Br)cc2C1=O,24.3
2,O=C(NCc1ccco1)c1cc(NS(=O)(=O)c2cccc([N+](=O)[O-])c2)ccc1O,70.3
3,O=S1(=O)CCOC[C@H](CC2CCCCC2)N1Cc1ccccc1F,0.857
4,Cc1cc(Cl)ccc1OCCCC(=O)Nc1cc(S(=O)(=O)N2CCOCC2)ccc1N1CCOCC1,15.5
5,CCn1cc(S(=O)(=O)Nc2cccnc2)cn1,39
6,O=S(=O)(Nc1ccc(O)c2ccccc12)c1ccc(OC(F)(F)F)cc1,7.27
7,CC(C)NC(=O)Nc1ccc2c(c1)C(=O)N([C@H](C)CO)C[C@@H](C)[C@H](CN(C)S(C)(=O)=O)OCCCC[C@H](C)O2,2.3
8,O=C(c1ccc(F)cc1)N1CC(=O)N2[C@@H](CO)[C@@H](c3ccc(C#CC4CCCC4)cc3)[C@@H]2C1,-6.97
9,O=C(NCCOc1ccccc1)[C@@H]1CCCN1C(=O)c1cccs1,5.42
10,CCOC(=O)Nc1ccc(N2CCOCC2)c(S(=O)(=O)Nc2ccc(Cl)cc2)c1,45.1
11,Cc1ccnc(N2C(=O)c3ccccc3C2Nc2ccc3c(c2)OCCO3)c1 (centres undefined),10.6
12,CC(C)c1ccc(NC(=O)N2CCN(S(=O)(=O)c3ccccc3)CC2)cc1,11.7
13,Cn1cnc(S(=O)(=O)N2C[C@@H](O)COC[C@H]3O[C@H](CC(=O)NC4CCCC4)CC[C@@H]32)c1,5.62
14,O=C(Nc1cc(S(=O)(=O)Nc2ccccc2Cl)ccc1O)c1ccc(F)cc1F,-0.724
15,CO[C@H]1CN(C)C(=O)c2ccc(NC(=O)C3CC3)cc2OC[C@@H](C)N(C(=O)Cc2ccccn2)C[C@H]1C,-5.86
16,COc1ccc(N(CC(=O)NCc2cccs2)S(=O)(=O)c2ccc(C(C)=O)cc2)cc1,52.5
17,COCC#Cc1ccc2c(c1)O[C@H](CN(C)S(=O)(=O)c1cccc(F)c1)[C@@H](C)CN([C@H](C)CO)S2(=O)=O,11.7
18,Cc1cccn2c(CNCC3(c4ccccc4)CCCC3)c(C(=O)N3CCOCC3)nc12,-25.4
19,CCOC(=O)C1=CCN(S(=O)(=O)c2ccccc2C)C1c1cccc(C)c1 (centres undefined),-6.63
20,C[C@H](CO)N1C[C@H](C)[C@@H](CN(C)S(=O)(=O)c2cccs2)Oc2c(cccc2N(C)C)C1=O,-19.9
